According to PubChem BioAssay AID1030 (National Center for Advancing Translational Sciences (NCATS), 2008):
Where “and” joins values, the source holds several entries; their conditions need not be identical. Equal values may be shown once. About 16,000 (7.3%) of roughly 220,000 compounds were called active. Not shown: some 25% with an inconclusive outcome. The list comes from a sample in which actives are over-represented; it also holds similar structures and randomly drawn compounds. Values without a mark were called inactive. Calls come from the whole dose curve; as a rule, active = well fitted inhibition curve with a large enough effect (not every such curve was filed as active); inconclusive = small, poorly fitted or top-dose-only effect, or another doubt; inactive = no such curve, though single readings can be large or run the other way.

molecular target: Aldehyde dehydrogenase 1A1 (Homo sapiens) (UniProt P00352); assay: qHTS Assay for Inhibitors of Aldehyde Dehydrogenase 1 (ALDH1A1); settings: Purified ALDH1A1, NADH fluorescence, propionaldehyde substrate; series mostly up to 75.3 µM; activity, negative = inhibition: at the top concentration;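 for activity, negative = inhibition: plate controls were no enzyme wells and a reference inhibitor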
Potency is the fitted concentration of half-maximal effect.

Aldehyde dehydrogenase 1A1 (Homo sapiens), sequence (P00352 whole entry, looked up): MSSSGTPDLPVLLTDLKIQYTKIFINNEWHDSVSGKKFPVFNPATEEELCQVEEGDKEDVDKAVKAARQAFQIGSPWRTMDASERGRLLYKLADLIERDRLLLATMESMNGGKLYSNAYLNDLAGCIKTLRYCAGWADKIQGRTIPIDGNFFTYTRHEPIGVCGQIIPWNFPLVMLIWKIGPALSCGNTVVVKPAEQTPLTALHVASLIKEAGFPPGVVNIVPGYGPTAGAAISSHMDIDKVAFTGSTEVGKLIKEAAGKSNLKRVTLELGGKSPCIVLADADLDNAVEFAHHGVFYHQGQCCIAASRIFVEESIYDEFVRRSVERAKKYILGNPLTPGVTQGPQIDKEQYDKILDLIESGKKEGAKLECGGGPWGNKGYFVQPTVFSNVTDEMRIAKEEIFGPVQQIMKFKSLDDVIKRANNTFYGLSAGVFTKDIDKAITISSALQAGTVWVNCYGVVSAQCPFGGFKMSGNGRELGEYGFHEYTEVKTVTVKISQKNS

| SMILES | activity, negative = inhibition [%] | Potency |
| --- | --- | --- |
| CC(=O)Nc1ccc(OCCC[n+]2cccc(C(=O)[O-])c2)cc1 | -5.74 |  |
| CNC(=O)COc1ccc(S(=O)(=O)Nc2ccccc2)cc1 | -2.45 |  |
| Cn1cnc(C(F)(F)F)c1-c1ccc([N+](=O)[O-])cc1 | 18.6 |  |
| Cc1ccc(OCCCn2c(=O)oc3ccccc32)cc1 | 4.85 |  |
| CCC(C)(C)NC(=O)C(c1ccccn1)N(C(=O)c1csnn1)c1ccccc1 (stereo unspecified) | 0.639 |  |
| COc1ccc(/C=C/C(=O)Nc2cccnc2)cc1OC | -11.3 |  |
| CC(C)=CCN1CCN(Cc2ccc(Oc3ncccn3)cc2)CC1CCO (stereo unspecified) | 17.4 |  |
| Cc1cccn2c(CN(C)C3CCCc4ccccc43)c(C(=O)N3CCOCC3)nc12 (stereo unspecified) | -12.9 |  |
| O=C1c2oc3ccc(Br)cc3c(=O)c2C(c2cccc(F)c2)N1CCO (stereo unspecified) | 2.17 |  |
| CCOC(=O)c1csc(NC(=O)Nc2cccc(OC)c2)n1 | -7.94 |  |
| COCC(=O)Nc1ccc(Br)cc1 | 5.23 |  |
| COc1ccc(OC)c(/C=N/NC(=O)CSc2nnc(C)n2-c2ccccc2)c1 | -10.8 |  |
| NNC(=O)c1cnn(-c2ccccc2)c1C(F)(F)F |  | 11.2 µM (active) |
| COCc1cc(=O)[nH]c(-c2ccc(C(F)(F)F)cc2)n1 | 0.201 |  |
| O=C(Nc1nnc(Cc2ccc(Cl)cc2)s1)c1cccnc1 | -0.189 |  |
| CN(C)CCCSc1ccccc1NC(=O)/C=C/c1ccccc1 | 1.08 |  |
| Cc1csc(NC(=S)Nc2cccc(Cl)c2)n1 | -11 |  |
| CC1CCCCC1NC(=O)C1CCCN1S(=O)(=O)c1cccc2nsnc12 (stereo unspecified) | 0.711 |  |
| CCOC(=O)c1ccc(CS(=O)c2ccc(Cl)cc2)o1 (stereo unspecified) |  | 2.82 µM (active) |
| O=C(Nc1ccc(S(=O)(=O)Nc2ncccn2)cc1)c1cncc(Br)c1 | 15.6 |  |
| O=C(CSc1ncn[nH]1)NCc1ccc2c(c1)OCO2 | 5.55 |  |
| COC(=O)c1ccc(NC(=O)CSc2nnc(-c3ccncc3)n2C)cc1 | -10.8 |  |
| CC(C)NC(=O)NC(=O)COC(=O)c1ccc(NC(=O)CC#N)cc1 | 6.29 |  |
| O=C(CSc1nnc(C2CC2)n1Cc1ccccc1)Nc1cccnc1Cl | 6.58 |  |
| CCCCCOC(=O)C1=C(C)Nc2nnnn2C1c1ccc(OC)c(OC)c1OC (stereo unspecified) | -12.1 |  |
| CCS(=O)(=O)c1cc([N+](=O)[O-])c(Sc2ccccc2N)s1 |  | 3.55 µM (active) |

| SMILES | activity, negative = inhibition [%] | Potency |
| --- | --- | --- |
| O=C(NC(=S)Nc1cccc2c(O)cccc12)c1cccc(Br)c1 |  | 3.16 µM (active) |
| CC(C)Cn1c(CN(Cc2ccccc2)Cc2ccccc2)nc2c1c(=O)n(C)c(=O)n2C | -11.5 |  |
| Cc1cc(C)cc(OCC(=O)NNC(=O)CCN2C(=O)c3ccccc3C2=O)c1 | -8.44 |  |
| Cc1cc(C)cc(C(=O)N(CCc2ccccc2)C2=CC3CCC(C2)N3C)c1 (stereo unspecified) | 8.36 |  |
| CC(O)[C@@H](N)C(=O)O (stereo partly specified) | 16.9 |  |
| CC(=O)Cn1ncc(N2CCOCC2)c(Br)c1=O | 3.21 |  |
| O=C(COC(=O)CNC(=O)c1ccco1)Nc1ccc(F)cc1 | 5.83 |  |
| CCOc1ccc(C(=O)N(Cc2ccc(N(C)C)cc2)C2CCS(=O)(=O)C2)cc1 (stereo unspecified) |  | 12.6 µM (active) |
| CC(C)N(C(=O)Cn1c(SCC(=O)N2CCN(c3ccccc3)CC2)nc2ccccc21)C(C)C |  | 25.1 µM (active) |
| CCOC(=O)N1CCN(C(=O)Cc2ccc(-n3c(=S)[nH]c4ccccc4c3=O)cc2)CC1 | -10.4 |  |
| Cc1cc(NC(=O)COn2nnc3ccccc32)no1 | 1.05 |  |
| CCCCOc1ccc(C(=O)NCc2ccncc2)cc1 | 8.81 |  |
| CC1CC(C)(C)NC(=S)N1CCC(=O)N1CCN(Cc2ccccc2)CC1 (stereo unspecified) | 1.21 |  |
| Cc1ccc2c(c1)C(c1ccccc1)N(C(=O)c1ccc(S(=O)(=O)N3CCOCC3)cc1)CC(=O)N2 (stereo unspecified) |  | 7.94 µM (active) |
| Cc1ccc(NC(=O)CN2CCCCC2)c2c1CC(C)(C)O2 | -6.17 |  |
| CCCCN(C(=O)/C=C/c1ccco1)c1c(N)n(CC(C)C)c(=O)[nH]c1=O | 3.6 |  |
| CC(C)c1csc(CN2CCC(CO)(Cc3ccccc3)CC2)n1 | 15 |  |
| O=C(CCl)N(Cc1cccc([N+](=O)[O-])c1)c1cccc(Cl)c1 |  | 0.158 µM (active) |
| CCn1c(O)c(N=NC2=NC(=O)CS2)c2cc(C)ccc21 |  | 14.1 µM (active) |
| CCN(C(=O)CSc1ncn[nH]1)c1cccc2ccccc12 |  | 25.1 µM (active) |
| O=C(CN1C(=O)CCC1=O)Nc1ccc(S(=O)(=O)N2CCOCC2)cc1 | 9.11 |  |
| CCOC(=O)C1C/C(=C\C(C)=O)c2cccc(C(F)(F)F)c2O1 (stereo unspecified) | -5.96 |  |
| Cn1c(=O)c2c(nc(N3CCCCCC3)n2CC(O)COc2ccc(Cl)cc2)n(C)c1=O (stereo unspecified) |  | 11.2 µM (active) |
| CC(=O)CCC(=O)c1ccc2ccccc2c1 | -5.73 |  |
| CCCCC/C=C\C[C@H](O)/C=C/C=C/C=C/[C@@H](O)CCCC(=O)O | 2 |  |
| CC(C)=C1SC(N2CCN(c3cccc(C)c3)CC2)=NC1=O | -4.12 |  |

| SMILES | activity, negative = inhibition [%] | Potency |
| --- | --- | --- |
| CSc1nsc(SC)c1NC(=O)OC1CCCCC1 |  | 20 µM (active) |
| CN(C)C(=O)N1CCNCC1 | 12.2 |  |
| COc1cc2c(cc1/C=C1/NC(=O)N(c3ccccc3)C1=O)OCO2 |  | 3.98 µM (active) |
| CC(=O)Nc1cccc(-c2nc3ccccc3s2)c1C | -0.337 |  |
| Cc1ccn(C(CC(=O)c2ccc(Br)cc2)C(=O)O)n1 (stereo unspecified) | 0.837 |  |
| CCCC(=O)OCC(=O)Nc1cc(Cl)ccc1[N+](=O)[O-] | -0.69 |  |
| CCOC(=O)N1CCN(C(=O)CSc2nc(C)nc3c2c(=O)n(C)c(=O)n3C)CC1 | 1.21 |  |
| COc1ccc(-n2nnnc2SCC(=O)Nc2ccccc2)cc1 | 3.98 |  |
| NC(=O)Cc1nc2scc(-c3ccc(Cl)cc3)c2c(=O)[nH]1 | -1.08 |  |
| CCOC(=O)CSc1nnc(CNc2nc(-c3ccccc3)cs2)n1C | -3.03 |  |
| Cc1cccc(C(=O)NNC(=O)c2cccc([N+](=O)[O-])c2)c1 | 4.38 |  |
| CC(C)(C)C1CCC(C(=O)Nc2cccnc2)CC1 (stereo unspecified) | -3.75 |  |
| O=C(O)C1CCN(C(=O)OCc2ccccc2)CC1 | 11.2 |  |
| O=C(N/N=C/c1ccco1)c1ccc(C(=O)N/N=C/c2ccco2)o1 | -3.13 |  |
| Cn1c(N)cc(-c2ccc(F)cc2)c(C#N)c1=O | -6.05 |  |
| CCCCCCCCCCOC(=O)C[N+](C)(C)CC1CCCCC1O (stereo unspecified) | 4.34 |  |
| O=C(CCc1ccccc1)Nc1nn[nH]n1 | -3.34 |  |
| Fc1ccccc1N=C1Nc2cccc3cccc1c23 | 2 |  |
| COCCN(Cc1nc(-c2ccc(C(F)(F)F)cc2)no1)C(C)C | -1.16 |  |
| Oc1cc2c(cc1O)CN(C(=S)NCCc1ccc(Cl)cc1)CCC2 |  | 15.8 µM (active) and 20 µM (active) |
| O=C(O)/C=C/c1ccc(S(=O)(=O)N2CCCCCC2)cc1 | 1.8 |  |
| Cc1cnc(NC(=O)CSc2nnc(-c3ccccc3)n2Cc2ccccc2)s1 | -1.75 |  |
| C[N+]1(CC(O)COc2ccccc2)CCN(C(=O)c2ccc([N+](=O)[O-])cc2)CC1 (stereo unspecified) | 9.82 |  |
| Cc1ccc(C(=O)N2CCN(C(=O)N3CCOCC3)CC2)cc1 | -11.9 |  |
